Only some compounds are listed: those with a hit (about 9.2% of all), similar ones and a draw of the others.
ELG1 DNA repair: ELG1-dependent DNA repair inhibition; HEK293T ELG1-luciferase reporter, luminescence, 16 h; DNA damage induced by 5-fluorouridine; 2.3% of 330,000 active; Potency, µM (titrated, usually from 46.1 µM), inactives show top-dose activity change, negative = inhibition, usual class: inhibitors; further: on the % scale 0 is the no-effect control and ±100 the full control effect; nearly all actives have a fitted effect of over 55% in size
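Cells (2,000 per well) received 5-fluorouridine plus test compound or DMSO and were incubated 16 hr at 37 °C, 5% CO2. Luciferase activity was read by luminescence 30 min after ONE-Glo addition; signal suppression marked inhibition of damage-induced ELG1 function.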
FLuc counter: firefly luciferase modulation, counter-screen for miR-21 project; P08659; purified FLuc, Km substrates, luminescence inhibition; Potency, µM (top dose mostly 57.5 µM), for the others: at the top dose activity change, negative = inhibition, usual class: inhibitors; 6.9% of 360,000 active;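 further: plate controls were vehicle for no effect and reference inhibitor for full effect; nearly all actives have a fitted effect of over 55% in size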
Target sequence (P08659 whole entry, looked up): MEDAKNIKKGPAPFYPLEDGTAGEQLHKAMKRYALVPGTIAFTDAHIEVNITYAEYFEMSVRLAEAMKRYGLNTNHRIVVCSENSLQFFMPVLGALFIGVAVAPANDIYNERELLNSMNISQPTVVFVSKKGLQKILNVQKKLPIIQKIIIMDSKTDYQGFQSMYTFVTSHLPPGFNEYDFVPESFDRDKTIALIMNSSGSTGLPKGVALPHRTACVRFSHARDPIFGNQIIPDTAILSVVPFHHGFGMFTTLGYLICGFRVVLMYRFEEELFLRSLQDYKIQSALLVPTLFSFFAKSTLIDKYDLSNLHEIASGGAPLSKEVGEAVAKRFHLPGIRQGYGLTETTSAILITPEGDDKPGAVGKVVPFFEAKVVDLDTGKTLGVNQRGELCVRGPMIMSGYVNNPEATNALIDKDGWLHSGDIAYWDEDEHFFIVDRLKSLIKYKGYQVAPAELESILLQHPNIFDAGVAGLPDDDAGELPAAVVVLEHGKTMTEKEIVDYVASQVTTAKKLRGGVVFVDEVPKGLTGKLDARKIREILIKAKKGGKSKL
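Purified P. pyralis luciferase (10nM final) with 10uM D-luciferin and 10uM ATP (Km levels) in 50mM Tris acetate pH 7.5, 10mM Mg acetate, 0.01% Tween-20, 0.05% BSA; qHTS 6-point titration, ~60 µM downward; luminescence read.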
ELG1 genotox: inducers of genotoxicity in HEK293T ELG1-luciferase cells; HEK293T ELG1-luciferase reporter, luminescence, 16 h; Potency, µM (top dose mostly 46 µM), inactives show at the highest dose activity change, positive = activation, hits mostly activators; 1.3% of 330,000 active; further: % of control where 0% means no effect; nearly all actives have a fitted effect of over 60% in size
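After overnight (16 hr) compound treatment at 37 °C, ELG1-luciferase HEK293T cells were lysed with ONE-Glo; luminescence quantified 30 min later at room temperature.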
SMN2 splice enh: enhancers of SMN2 splice variant expression. HEK293 SMN2-luciferase splicing reporter, luminescence, 30-36 h. Potency, µM (highest dose often 46.1 µM), without a hit: top-dose activity change, positive = activation, hits mostly activators. 2.8% of 210,000 active. AID 1458; further: % of control where 0% means no effect; nearly all actives have a fitted effect of over 55% in size
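qHTS luciferase splicing reporter: luminescence rises when SMN2 exon 7 is included in transfected HEK293 cells. Compound exposure lasted 30-36 h at 37C, with 4.5 mM final sodium butyrate as control, followed by a ONE-Glo read.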
NPC1 promoter act: activates the NPC1 promoter; AID 485313; Potency, µM (top dose mostly 9.22 µM), for the others: top-dose activation, actives largely listed as activators; Huh7 NPC1 promoter luciferase reporter, 24 h; 2.4% of 320,000 active; further: % of control where 0% means no effect; nearly all actives have a fitted effect of over 60% in size
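Luminescence from an NPC1 promoter-driven luciferase reporter in stably transfected Huh7 cells was measured after 24 h compound treatment at 37 °C, followed by 10 min ambient incubation with luciferase detection reagent.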
Rab9 prom act: Rab9 promoter activation | Huh7 Rab9 promoter-luciferase reporter, luminescence, 24 h | Potency, µM (highest dose often 9.22 µM), without a hit: top-dose activation, negative = inhibition, most hits filed as activators | 2.8% of 320,000 active | AID 485297; further: % of control where 0% means no effect; nearly all actives have a fitted effect of over 60% in size
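Quantitative HTS format; Huh7 Rab9-luciferase reporter cells (1500/well) receive compound 2 h post-plating, incubate 24 h at 37 °C, then get luciferase reagent for 10 min before luminescence reading.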
* marks the source's active call; other numbers are inactive results; ? = inconclusive; nt = not tested or not shown; [ ] = dose if it differs, or a comment. The call rests on the fitted dose curve; in most records, active means well fitted curve in the direction sought with a large enough effect; inconclusive means small, poorly fitted or top-dose-only effect, or another doubt; inactive means no such curve, though single readings can be large; an effect the other way counts as inactive or inconclusive. Potency means the concentration at half of the fitted maximal effect.

SMILES	ELG1 DNA repair	FLuc counter	ELG1 genotox	SMN2 splice enh	NPC1 promoter act	Rab9 prom act
Cc1onc(-c2ccccc2Cl)c1C(=O)N1CCN(c2ccc(F)cc2)CC1	-17.3%	-0.7%	-15.9%	nt	2.5%	-0.1%
O=C(Nc1nc(-c2ccc(F)cc2)cs1)C1CCN(C(=O)c2ccc(F)cc2)CC1	18.3µM*	-11.7%	-9.4%	nt	-16.9%	-15.9%
O=C(Nc1cccc(C(F)(F)F)c1)Nc1ccc2snnc2c1	nt	-7.4%	nt	-27.3%	nt	nt
CCOc1cc(-c2nc(-c3ccccc3OC)no2)cc(OCC)c1OCC	?	2.9%	-28.3%	?	0.2%	-3.8%
COC1CCN(C(=O)C2CCC(=O)N(C3CCCCCC3)C2)CC1 (stereo unspecified)	?	16.9µM*	?	nt	?	?
O=C(CCCN1C(=O)/C(=C/c2ccccc2Cl)SC1=S)NCCCN1CCOCC1	-18.1%	16.9µM*	-18.4%	nt	-12.6%	-11.3%
O=C(N/N=C/C=C/c1ccccc1)c1ccccc1Br	?	?	-3.0%	22.4%	4.0%	-2.1%
COc1ccccc1-c1cc(C(=O)N/N=C\c2cn(C)nc2C)c2ccccc2n1	?	-1.6%	-0.4%	-0.7%	-0.1%	-4.2%
CCCc1ccc(C(=O)CCC(=O)O)cc1	?	23.9µM*	19.1%	-5.9%	7.6%	4.9%
CCn1c(SCC(=O)Nc2ccc3c(c2)OCCO3)nnc1C1CC1	16.3%	15.1µM*	1.5%	nt	-2.6%	-2.6%
Cc1ccoc1C(=O)N1CCCC(CCC(=O)N2CCN(c3ccccn3)CC2)C1 (stereo unspecified)	20.6µM*	-1.3%	-8.2%	nt	-7.0%	-10.2%
CCc1noc(C)c1C(=O)N1CCN(S(=O)(=O)c2ccc(Br)cc2Cl)CC1	0.1%	-0.6%	1.1%	nt	9.7%	-1.7%
COc1ccc(C(=O)Nc2nccs2)cc1[N+](=O)[O-]	?	-11.1%	9.6%	11.9%	11.3%	1.2%
CCc1ccc(N2CC(C)Cn3c2nc2c3c(=O)n(CC(=O)O)c(=O)n2C)cc1 (stereo unspecified)	nt	-8.6%	nt	4.3%	nt	nt
COc1ccc(-c2cc(C(=O)NC3CC3)c3ccccc3n2)cc1	?	21.3µM*	-1.2%	nt	-3.7%	-1.5%
O=C(Nc1ccc(Cl)cc1)N1CCc2ccccc2C1	2.4%	?	-3.7%	nt	-1.0%	2.6%
COc1ccccc1N1CCN(C2CCCN(C(=O)CCc3cnn(C)c3)C2)CC1 (stereo unspecified)	-11.1%	4.4%	-5.8%	nt	6.1%	3.3%
Cc1nc2ccccc2n1CC(=O)NC(C)C1CC2CCC1C2 (stereo unspecified)	5.17µM*	0.6%	-5.9%	-48.4%	-27.1%	-25.6%
COc1ccc(OCC(=O)N/N=C2\CCCc3ccccc32)cc1	15.0%	19µM*	0.6%	nt	8.1%	6.5%
C=C(C)CNC(=S)N/N=C1\CCCCc2ccccc21	-12.7%	-7.1%	-4.7%	nt	-0.7%	0.1%
Cc1csc(=N)n1-c1ccc(Cl)cc1	?	9.53µM*	?	-4.7%	?	3.55µM*
COc1ccc2cc(C(=O)CCC(=O)O)ccc2c1	nt	nt	nt	2.5%[9.22 µM]	nt	nt
CC(C)CCn1c(O)c(N=Nc2ccccn2)c2ccccc21	?	-19.1%	0.6%	-8.6%[1.84 µM]	-3.5%	1.1%
Nc1ncnc2c1ncn2[C@@H]1O[C@H](CNCc2cccc(C#Cc3ccccc3)c2)[C@@H](O)[C@H]1O	13.1%	nt	12.2%	nt	nt	nt
CCOC(=O)c1cccc(NC(=O)c2cc(CN3CCOCC3)on2)c1	nt	5.2%	nt	nt	nt	nt
SMILES	ELG1 DNA repair	FLuc counter	ELG1 genotox	SMN2 splice enh	NPC1 promoter act	Rab9 prom act
c1ccc(CN2CCOCC2)cc1	-1.8%	0.2%	2.5%	16.9%	-0.4%	1.6%
CC1CN(C(=O)Nc2ccc3c(c2)OCO3)CC(C)O1 (stereo unspecified)	?	16.9µM*	?	25.0%	26.6%	26.5%
Cc1sc(NC(=O)c2c(F)cccc2F)nc1-c1ccccc1	24.8%	?	5.4%	nt	-6.2%	3.6%
COc1cccc(C(=O)Nc2ccc3c(c2)CCCN3C(=O)c2cccs2)c1OC	?	9.53µM*	-5.0%	nt	4.7%	14.2%
Cn1nccc1C(=O)NC(=S)Nc1sc2c(c1C#N)CCCCC2	?	3.79µM*	14.3%	14.8%	?	?
O=C(NNC(=O)c1cccs1)c1ccc(F)cc1	?	-8.0%	-13.6%	nt	14.3%	4.6%
O=C(Nc1cccc2ccccc12)/C(=C/c1ccc([N+](=O)[O-])cc1)NC(=O)c1ccccc1	-26.7%	-0.4%	-8.0%	-14.2%	-3.2%	8.0%
CC(C)Oc1ccc(C(=O)Nc2nnc3n2CCS3)cc1	nt	10.7µM*	nt	nt	nt	nt
COc1ccc(Nc2cc(C)c3cc([N+](=O)[O-])ccc3n2)cc1	?	16.9µM*	-1.8%	nt	-6.8%	-5.6%
O=C(Nc1ccccc1)Nc1ccc2snnc2c1	?	10.7µM*	-1.9%	11.2µM*	?	?
Cc1ccc(NC(=O)c2cc(-c3cccs3)nc3ccccc23)nc1	?	?	-15.0%	nt	-3.8%	-9.1%
COC(=O)COc1ccc2c(-c3ccc(OC)cc3)cc(=O)oc2c1	-0.2%	?	0.9%	-10.5%	-0.7%	-3.0%
COc1ccc(-c2nc(SCC(=O)Nc3c(F)cccc3F)n[nH]2)cc1	13.3%	12µM*	16.2%	nt	-0.7%	-3.1%
CCC(=O)c1ccc(OCC(=O)OCC(=O)NC2CCCCCCC2)cc1	0.0%	-3.5%	-3.1%	nt	-1.5%	11.7%
NNC(=O)c1ccc(CSc2nc3ccccc3[nH]2)cc1	-6.3%	-4.0%	0.0%	20.6%	-2.2%	3.2%
c1ccc(-c2csc(NNC3=NCCCCC3)n2)cc1	?	15.1µM*	?	-1.1%	0.4%	12.4%
COc1ccc(-c2cc(C(=O)N/N=C/c3ccc4c(c3)OCO4)c3ccccc3n2)c(OC)c1	?	?	0.8%	349.1%	-2.6%	-8.8%
CC(C)c1nn2c(=O)cc(COC(=O)c3ccccc3NC(=O)COc3ccccc3)nc2s1	nt	21.3µM*	nt	nt	nt	nt
Cc1cc(N2CCOCC2)nc2ccc(NC(=O)CCC(=O)N3CCN(c4ccccc4F)CC3)cc12	?	6.01µM*	?	nt	?	3.98µM*
Cc1cc(C(=O)CSc2nnc(N)s2)c(C)n1Cc1ccco1	?	3.01µM*	1.83µM*	?	0.447µM*	0.447µM*

Assay outcomes deposited in PubChem by National Center for Advancing Translational Sciences (NCATS).
